Laboratory results from PubChem BioAssay (NCI).
Compounds without any hit were thinned out: in the full panel of roughly 83,000, 20% have a hit.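 Each cell line was grown in a 96-well plate and treated with one concentration of compound for 48 hours. Values below 10 were considered active.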 Active and inactive are the calls of the source.

test system: NCI-H23 lung; test: NCI-60 one-dose screen, 48 h (100 = growth as untreated, 0 = no growth, -100 = all killed); conditions: 10 µM unless noted

| Structure (SMILES) | growth |
| --- | --- |
| O=C(CCCCCCN1CC(=O)N2[C@H](c3ccc(Cl)cc3)c3[nH]c4ccccc4c3C[C@@H]2C1=O)NO | 60.2% (inactive) |
| CC(=O)OC[C@]12CC[C@@H]([C@@H](C)c3nnc(-c4ccncc4)o3)[C@@H]1[C@H]1CC[C@@H]3[C@@]4(C)CC[C@H](OC(C)=O)C(C)(C)[C@@H]4CC[C@@]3(C)[C@]1(C)CC2 | 82% (inactive) |
| Cc1ccc(C(=O)Nc2cccc(C#Cc3cccc4[nH]nc(N)c34)c2)cc1C(F)(F)F | 51.8% (inactive) |
| CCCCNC(=O)Oc1ccc(/C(=C(/C)Cc2ccc(OC)cc2)c2ccc(OCCN3CCCCCC3)cc2)cc1 | 85% (inactive) |
| Cc1ccc2nc(/C(C#N)=C(/CCCO)NC(Cc3ccccc3)C(=O)OCc3ccccc3)[nH]c(=O)c2c1 (centres undefined) | 43% (inactive) |
| O=C1/C(=C2\SC(=S)N(C3CC3)C2=O)SC(=S)N1C1CC1 | 96.7% (inactive) |
| CC1=CC(c2ccco2)=C2C(N)=NNC2N1 (centres undefined) | 97.6% (inactive) |
| Nc1nc2c(c3ncccc13)C(c1cccc(Cl)c1)Cc1ncccc1-2 (centres undefined) | 39.7% (inactive) |
| O=C(O)c1ccc(-c2ccc(/C=N/Nc3nc(Nc4ccccc4)nc(N4CCCCC4)n3)o2)cc1 | 62.2% (inactive) |
| COC(=O)c1c2c(c(C)[n+]([O-])c1C)C(=O)C(NCc1cccc(Cl)c1)=CC2=O | 14.7% (inactive) |
| Fc1ccc(Cn2cc(CSc3nc4ccccc4o3)nn2)cc1 | 106% (inactive) |
| CC1CCN(C(=O)CCCl)c2ccccc21 (centres undefined) | 90.6% (inactive) |
| CC1CCN(C(=S)SCC(=O)NC(=O)c2ccccc2)CC1 | 102% (inactive) |
| CCOc1ccc(-n2nc(C(=O)NCc3ccccc3OC)nc2-c2cc(OC)c(OC)c(OC)c2)cc1 | 60.7% (inactive) |
| COc1ccc(C(=O)N2c3ccccc3Sc3ccccc32)c(C(F)(F)F)c1 | 24.4% (inactive) |
| O=C(N=Nc1c(O)[nH]c2ccccc12)Nc1ccc(F)cc1 | 96.8% (inactive) |
| O=C(O)c1cn(C2CC2)c2cc(N3CCN(C(=O)Nc4nc(-c5ccc(Br)cc5)cs4)CC3)c(F)cc2c1=O | 12.4% (inactive) |
| CCN1C(=O)N(CC)C2C1NN=c1s/c(=C\c3ccc(C(F)(F)F)cc3)c(=O)n12 (centres undefined) | 26.7% (inactive) |
| Cc1ccc(C(=O)c2ccc(CC(=O)N=Nc3c(O)[nH]c4ccc(Br)cc34)n2C)cc1 | 76.1% (inactive) |
| Cc1ccc(Cl)cc1NC(=O)c1sc2nc3c(cc2c1N)C(=O)CCC3 | 63% (inactive) |
| Clc1ccc(-c2cc(-c3ccccc3)nc(NCCNc3ccnc4cc(Cl)ccc34)n2)cc1 | 74.3% (inactive) |
| N#C/C(=C\c1cn(Cc2ccccc2)c2ccccc12)C(=O)Nc1ncc(Cc2ccccc2Cl)s1 | -29.3% (active) |
| CC/C=C\C[C@H](O)C/C=C1/C(=O)C=C[C@@H]1C/C=C\CCCC(=O)O | 79.9% (inactive) |
| C#Cc1cccc(Nc2nc(C)nc3cc(NC(=O)CCl)ccc23)c1 | -55.6% (active) |
